A549 tox – A549 cytotoxicity, counter-screen for Nrf2 inhibitors; A549 ARE-Fluc cells, CellTiter-Fluor viability, 18-24 h; 390,000 tested, 0.16% active; Potency, µM (top dose mostly 46 µM), actives largely listed as inhibitors; AID 504648
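Cytotoxicity counterscreen: CellTiter-Fluor fluorescence was measured in A549 ARE_Fluc cells after 18-24 h of compound exposure in a concentration series. The subsequent BugLite luminescent read reports ARE-luciferase activity.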
Giardia kill – kills Giardia lamblia; Giardia lamblia trophozoite viability; activity change, % at 7.66 µM, hits read low; 340,000 tested, 0.15% active; in the data active = activity change below about -80%; inconclusive = between about -30% and that limit;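 also: parasites exposed to compound for two days anaerobically before the ATP read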
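Media and compound were dispensed first, then trophozoites at 100 cells/well; plates sat 48 hrs at 37 deg C without oxygen before ATP luminescence reagent was added and read after 15-30 min at room temperature.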
KB-V1 MDR tox – KB-V1 MDR subline cytotoxicity; Potency, µM (titrated, usually from 46.1 µM), usual class: cytotoxic; 400,000 tested, 3.4% active; KB-V1 MDR cells viability, CellTiter-Glo, 72 h; also: nearly all actives have a fitted effect of over 60% in size
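Compound-treated KB-V1 multidrug-resistant cells, 72 h, 37 degrees C; viability by CellTiter-Glo. Fitted qHTS curves give the values.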
KB-3-1 cytotox – KB-3-1 parental cell cytotoxicity. KB-3-1 viability, CellTiter-Glo ATP luminescence, 72 h. Potency, µM (titrated, usually from 46.1 µM), usual class: cytotoxic. 400,000 tested, 1.4% active; also: nearly all actives have a fitted effect of over 60% in size
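Cytotoxicity in the drug-sensitive parental line KB-3-1 was scored as loss of CellTiter-Glo luminescence following 72 h incubation with compound. Values come from curve fitting of normalized concentration-response data.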
PI4K2A block – inhibitors of human PI4K2A. 420,000 tested, 0.13% active. activity change, negative = inhibition, % at 76.9 µM. AID 1346378. purified PI4K2A, ADP-Glo luminescence, 1 h; stronger effect = lower value; in the data active = activity change below about -50%; inconclusive = mostly about -30% to -49%
Target sequence (Q9BTU6 whole entry, looked up): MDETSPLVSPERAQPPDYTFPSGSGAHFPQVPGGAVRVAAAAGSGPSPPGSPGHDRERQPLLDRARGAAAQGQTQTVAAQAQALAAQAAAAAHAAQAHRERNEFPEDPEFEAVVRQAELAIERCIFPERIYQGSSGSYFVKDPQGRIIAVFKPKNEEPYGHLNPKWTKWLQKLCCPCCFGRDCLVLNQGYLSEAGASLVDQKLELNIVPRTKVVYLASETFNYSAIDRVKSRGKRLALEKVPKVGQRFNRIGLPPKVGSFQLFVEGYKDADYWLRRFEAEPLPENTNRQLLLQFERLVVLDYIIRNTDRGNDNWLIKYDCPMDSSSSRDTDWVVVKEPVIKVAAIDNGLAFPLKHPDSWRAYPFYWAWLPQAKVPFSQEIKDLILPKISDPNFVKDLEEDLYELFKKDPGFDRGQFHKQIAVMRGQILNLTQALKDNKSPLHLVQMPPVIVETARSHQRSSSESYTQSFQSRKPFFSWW
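PI4K2A activity was measured by ADP-Glo luminescence: enzyme (4 ug/mL stock) and phosphatidylinositol (1.2 mM stock) in Tris pH 7.5/MgCl2/EGTA/Triton X-100 buffer were reacted with ATP (300 microM stock) for one hour at ambient temperature.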
Nrf2 inh – inhibitors of Nrf2 signaling; A549 ARE-Fluc reporter, luciferase luminescence, 18-24 h; Potency, µM (top dose mostly 46 µM), most hits filed as inhibitors; 360,000 tested, 2.1% active; AID 504444; also: nearly all actives have a fitted effect of over 60% in size
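Cells were seeded and rested 2 h, then exposed to compounds for 18-24 h. CellTiter-Fluor was read first as a viability measure. BugLite was added 15 min before the final luminescent read of ARE-luciferase activity in A549 cells.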
Numbers stand for hits; [ ] = dose if it differs, or a comment. Hits are enriched below; roughly 5.7% of the tested compounds scored in any of these assays. Unless noted, calls follow the shape of the dose curve; as a rule, active = well fitted curve in the direction sought with a large enough effect; inconclusive = small, poorly fitted or top-dose-only effect, or another doubt; inactive = no such curve, though single readings can be large; an effect the other way counts as inactive or inconclusive.

For CCCCOc1ccc(C(=O)NC2CCCCN(Cc3ccc(Cl)cc3)C2=O)cc1 (stereo not drawn) the results were PI4K2A block inactive.
COc1ccc(NS(=O)(=O)c2cc(NC(=O)COc3ccc(OC)cc3)ccc2N2CCOCC2)cc1 was read as A549 tox inactive, Giardia kill inactive, KB-V1 MDR tox 2.3µM, KB-3-1 cytotox inactive, PI4K2A block inactive and Nrf2 inh inactive.
CCOc1cccc(-c2nn3c(-c4cccc(C)c4)nnc3s2)c1 was read as PI4K2A block inactive.
For Cc1cccc(OCCSc2nnc(-c3ccoc3C)n2C)c1 the results were A549 tox inactive, Giardia kill inactive, KB-V1 MDR tox 18µM, KB-3-1 cytotox inactive, PI4K2A block inactive and Nrf2 inh inactive.
CCC1=C(OC(=O)N(CC)CC)N2C(=O)OC(=NCC(=O)OC)[C@]2(C)[C@H]2C1=CC[C@H]1C(=O)NC(=O)[C@H]12 was read as A549 tox inactive, Giardia kill inactive, KB-V1 MDR tox inactive, KB-3-1 cytotox inactive, PI4K2A block inactive and Nrf2 inh inactive.
For CCC(=O)Nc1ccc2c(c1)C(=O)N(C)[C@@H]1CC[C@@H](CC(=O)NCc3ccc(OC)cc3)O[C@H]1CO2 the results were PI4K2A block inactive.
N#CCCCSc1ncccc1-c1nc2ccccc2[nH]1 was read as A549 tox inactive, Giardia kill inactive, KB-V1 MDR tox 13µM, KB-3-1 cytotox inactive and PI4K2A block inactive.
Cc1nn(-c2ccccc2)c2sc(C(=O)N3CCc4ccccc4C3)cc12 was read as A549 tox inactive, Giardia kill inactive, KB-V1 MDR tox 18µM, KB-3-1 cytotox inactive, PI4K2A block inactive and Nrf2 inh inactive.
For COCCn1c(-c2ccc(OC)cc2)cnc1SCC(=O)Nc1cccc2ccccc12 the results were A549 tox inactive, Giardia kill inactive, KB-V1 MDR tox 7.31µM, KB-3-1 cytotox inactive, PI4K2A block inactive and Nrf2 inh inconclusive.
`CCOC(=O)c1nnn(-c2ccc([N+](=O)[O-])cc2[N+](=O)[O-])c1C` gave A549 tox inactive, Giardia kill inconclusive, KB-V1 MDR tox inactive, KB-3-1 cytotox 23µM, PI4K2A block inactive and Nrf2 inh inactive.
`Cn1c(-c2ccc3ccccc3n2)nc2cnccc21` gave A549 tox inactive, Giardia kill inactive, KB-V1 MDR tox 10.3µM, KB-3-1 cytotox inactive, PI4K2A block inactive and Nrf2 inh inconclusive.
For Cc1ccc(S(=O)(=O)NCc2ccc(C(=O)N3CCN(Cc4ccccc4)CC3)cc2)cc1 the results were A549 tox inactive, Giardia kill inactive, KB-V1 MDR tox inconclusive, KB-3-1 cytotox 23µM, PI4K2A block inactive and Nrf2 inh inconclusive.
For C=CCN1C(=O)[C@@H](CC(=O)NCc2cccc3ccccc23)[C@]2(C(=O)OCC)CCCCC/C=C/12 the results were PI4K2A block inactive.
O=C(O)COc1ccc(/C=N/NC(=O)c2cn(-c3ccccc3)nc2-c2ccccc2)cc1 was read as A549 tox inactive, Giardia kill inactive, KB-V1 MDR tox inactive, KB-3-1 cytotox inactive, PI4K2A block inactive and Nrf2 inh inactive.
`CCOC(=O)C1=C(C)N(c2ccccc2)C(=O)NC1c1cccc([N+](=O)[O-])c1` (stereo not drawn) gave A549 tox inactive, Giardia kill inactive, KB-V1 MDR tox 21µM, KB-3-1 cytotox inactive, PI4K2A block inactive and Nrf2 inh inactive.
Screening CN1C2CCC1/C(=C\c1ccccc1F)C(=O)/C2=C/c1ccccc1F returned A549 tox inactive, Giardia kill inactive, KB-V1 MDR tox 13µM, KB-3-1 cytotox inconclusive, PI4K2A block inactive and Nrf2 inh inactive.
Screening O=C(NCc1ccccc1Cl)c1ccc2c(c1)N(Cc1ccccc1)C(=O)CS2 returned A549 tox inactive and PI4K2A block inactive.
For CCN(CC)c1cc(Cl)c2nonc2c1N the results were A549 tox inactive, Giardia kill inactive, KB-V1 MDR tox inconclusive, KB-3-1 cytotox inactive, PI4K2A block inactive and Nrf2 inh inactive.
`COc1ccc(C(=O)NCc2c(C)nn(Cc3ccccc3)c2C)cc1S(=O)(=O)N1CCOCC1` gave A549 tox inactive, Giardia kill inactive, KB-V1 MDR tox inactive, KB-3-1 cytotox 6.51µM, PI4K2A block inactive and Nrf2 inh inactive.
`COC(=O)C1=C(C)NC2=C(C(=O)CCC2)C1c1cn(Cc2ccc(Br)cc2)nc1-c1ccccc1` (stereo not drawn) gave A549 tox inactive, Giardia kill inactive, KB-V1 MDR tox inactive, KB-3-1 cytotox inactive, PI4K2A block inactive and Nrf2 inh inconclusive.
Cc1ccc2oc3c(c(=O)c2c1)C(c1ccccc1F)N(CCCN(C)C)C3=O (stereo not drawn) was read as A549 tox inactive, PI4K2A block inactive and Nrf2 inh inconclusive.
`CC(=O)Nc1ccc(/C=C2\C=C(C(O)c3ccc(NC(C)=O)cc3)c3ccccc32)cc1` (stereo not drawn) gave KB-V1 MDR tox inactive and KB-3-1 cytotox inactive.
Screening O=C(NCC(c1cccs1)N1CCOCC1)C1CCN(S(=O)(=O)c2c(Cl)cccc2Cl)CC1 (stereo not drawn) returned A549 tox inactive, Giardia kill inactive, KB-V1 MDR tox inconclusive, KB-3-1 cytotox inactive, PI4K2A block inactive and Nrf2 inh inactive.
For c1cc2c(cc1C1CCCCC1)c1c3n2CCCNC3CCC1 (stereo not drawn) the results were A549 tox inactive, Giardia kill inactive, KB-V1 MDR tox inconclusive, KB-3-1 cytotox 18µM, PI4K2A block inactive and Nrf2 inh inactive.
For O=C(/C=C\Nc1ccccc1Br)c1ccc2c(c1)OCO2 the results were A549 tox inactive, Giardia kill inconclusive, KB-V1 MDR tox inconclusive, KB-3-1 cytotox inactive, PI4K2A block inactive and Nrf2 inh 2.1µM.
`Cc1ccc(NS(=O)(=O)c2cc3c(cc2-c2cn[nH]c2)NC(=O)CO3)cc1C` gave A549 tox inactive and Nrf2 inh inactive.
Cc1c(C2=CCN(S(=O)(=O)c3ccc(Br)cc3)CC2)c2ccccc2n1C was read as A549 tox inactive, Giardia kill inactive, KB-V1 MDR tox inactive, KB-3-1 cytotox inactive, PI4K2A block inactive and Nrf2 inh inactive.
COC(=O)[C@H]1C[C@@]2(C)c3ccccc3N(C(=O)OC(C)(C)C)[C@H]2N1C(=O)OC(C)(C)C was read as PI4K2A block inactive.
Screening COc1ccc(CNC(=O)c2cc(=O)c3ccccc3o2)cc1 returned A549 tox inactive, Giardia kill inactive, KB-V1 MDR tox inactive, KB-3-1 cytotox inactive, PI4K2A block inactive and Nrf2 inh 13µM.

Source: PubChem BioAssay (National Center for Advancing Translational Sciences (NCATS))
